These results are taken from PubChem BioAssay.

Molecules are shown by their SMILES. The source made the active and inactive calls.

The nature of assay [1]: compound effects on lung adenocarcinoma cell viability – A549, calcein-AM fluorescence, 48 h, basal, profiling panel (AID 1162). As to conditions: higher = more signal.
Assay [2] in a line: compound effects on differentiated 3T3-L1 adipocyte viability – cell-based, 3T3-L1 adipocytes, calcein-AM fluorescence, 48 h, basal, profiling panel (AID 1163). Conditions: 3T3-L1 adipocytes viability, higher = more signal.
A short description of assay [3]: compound effects on hepatocellular carcinoma cell viability – HepG2, calcein-AM fluorescence, 48 h, basal, profiling panel (AID 1164). Conditions: higher = more signal.
Assay [4] in a line: compound effects on multiple myeloma cell viability – MM1S, calcein-AM fluorescence, 48 h, basal, profiling panel (AID 1165). Conditions: higher = more signal.
A short description of assay [5]: calcein-AM signal in unstimulated myeloma cells – cell-based, calcein-AM fluorescence, 48 h, PK04 Diversity Set, profiling panel (AID 1166).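 Further: cells grown under basal conditions without added stimulus.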 As to conditions: RPMI8226 myeloma viability, higher = more signal.
Assay [6] in a line: JC-1 mitochondrial signal, unstimulated HepG2 cells – cell-based, JC-1 fluorescence, 24 h, 100 nL compound, profiling panel (AID 1167). Conditions: HepG2 mitochondrial potential, higher = more signal.
The nature of assay [7]: JC-1 mitochondrial signal, unstimulated adipocytes – cell-based, JC-1 fluorescence, 3T3-L1 adipocytes, 24 h, 100 nL compound, profiling panel (AID 1168). Conditions: JC-1 mitochondrial fluorescence, higher = more signal, called active from +8 up or from −8 down.
Assay [8] in a line: JC-1 mitochondrial signal, unstimulated myeloma cells – cell-based, JC-1 fluorescence, RPMI8226, 24 h, 100 nL compound, profiling panel (AID 1169). Conditions: JC-1 mitochondrial potential fluorescence, higher = more signal.
A short description of assay [9]: JC-1 mitochondrial signal, unstimulated MM1S myeloma – cell-based, JC-1 fluorescence, 24 h, 100 nL compound, profiling panel (AID 1170). Conditions: MM1S mitochondrial potential, higher = more signal.
Assay [10] is described as follows: resazurin metabolic signal in A549 cells – cell-based, resazurin fluorescence, 24 h, PK04 Diversity Set, profiling panel (AID 1171). As to conditions: A549 viability, higher = more signal, called active from +8 up or from −8 down.
Further: test concentration not given here.

For `[N-]=[N+]=NCc1ccccc1C[C@@]1(C(=O)NCc2ccccc2)N=C(c2ccc(OCCCO)cc2)O[C@@H]1c1ccccc1N=[N+]=[N-]`, the z-score in assay [1] was 0.0629; in [2], -1.67; in [3], -0.236; in assay [4], -2.78; in assay [5], -3.5; in assay [6], 0.917. For the same compound, the z-score in assay [7] was 0.898 (inactive); in assay [8] it was -1.11; in assay [9] it was -1.24; in [10] it was -0.0617 (inactive).

As for `CC(C)[Si](C#C[Si](C(C)C)(C(C)C)C(C)C)(O[C@H](C)c1cn([C@H](CO)Cc2ccccc2)nn1)C(C)C`, the z-score was 1.11 in [1]; -0.355 in [2]; 0.341 in [3]; -2.37 in assay [4]; 0.482 in assay [5]; 0.376 in assay [6]. The z-score was 0.727 (inactive) in assay [7], 0.362 in assay [8], -0.156 in [9] and 0.637 (inactive) in assay [10].

Take `O=C1O[C@@H](c2ccccc2)[C@@H](c2ccccc2)N2[C@@H](c3ccccc3OCCO)[C@]3(C(=O)Nc4ccc(C#CCCO)cc43)[C@@H](C(=O)N3CCCCCCC3)[C@H]12`: the z-score is 0.22 in [1]; 0.251 in [2]; 0.717 in assay [3]; -1.68 in assay [4]; -4.14 in assay [5]; 0.548 in assay [6]. Besides, the z-score in [7] was 0.363 (inactive); in [8], -1.11; in assay [9], -1.63; in [10], -0.184 (inactive).

`CCOc1cc(C(O)C2C=CC3C(=O)N(C)C(=O)C3N2Nc2ccccc2)ccc1O` (stereo not given): the z-score is -0.157 in assay [1]; -0.0778 in assay [2]; -0.243 in assay [3]; -2.21 in assay [4]; -0.429 in assay [5]; -1.48 in [6]. Also, the z-score was -0.725 (inactive) in assay [7], -0.868 in [8], -0.536 in assay [9] and -0.0004 (inactive) in assay [10].

For the compound `CCOC(=O)C[C@H]1[C@H](OC(=O)Cc2ccc3c(c2)OCO3)[C@@H](NC(=O)CC(C)C)c2cc(OCCCO)ccc2N1C(=O)Cc1ccc(OC)cc1`, the z-score is 0.777 in assay [1]; 0.413 in assay [2]; 1.63 in [3]; -0.322 in assay [4]; 0.791 in assay [5]; 3.73 in assay [6]. Moreover, the z-score in [7] is 0.31 (inactive); in [8], 0.139; in assay [9], -0.19; in assay [10] it was -0.581 (inactive).

As to `CO[C@]12C=C(Br)[C@@H](C[C@@H]1c1cccc(C)c1)[C@@]1(CO1)C2=O`, the z-score in assay [1] is -0.406; in [2], 0.287; in assay [3], -0.932; in assay [4], -2.16; in assay [5] it was -0.643; in assay [6], -1.11. Moreover, the z-score in assay [7] is -0.295 (inactive); in assay [8] it was -0.107; in assay [9] it was -0.693; in assay [10], 0.862 (inactive).

For the compound `CC(C)(C)OC(=O)CC[C@@]1(C(=O)NCc2ccccc2)N=C(c2ccc(OCCCO)cc2)O[C@@H]1c1ccccc1N=[N+]=[N-]`, the z-score in assay [1] is -0.365; in [2], 1.55; in assay [3], -0.258; in assay [4] it was -1.68; in assay [5], -1.41; in [6], 0.515. Also, the z-score was 1.35 (inactive) in assay [7], -1.01 in assay [8], 0.24 in assay [9] and -0.682 (inactive) in assay [10].

In the case of `COc1cc2c(cc1O)C(C)N(Cc1ccc([N+](=O)[O-])o1)CC2` (stereo not given), the z-score in [1] was 0.687; in assay [2] it was 0.831; in [3] it was -0.963; in assay [4], -1.21; in [5], -0.867; in [6], -2.09. For the same compound, the z-score was -0.741 (inactive) in [7], 0.105 in [8], -0.208 in [9] and -0.0799 (inactive) in [10].
